Measured values taken from PubChem BioAssay (NCI).
The panel holds about 83,000 compounds, 20% with a hit somewhere; the sample as a whole holds those more often.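 Results are percent growth after 48 hours of single-concentration exposure. 100 means growth as in untreated cells, lower positive values show inhibition; negative values down to -100 show cell death.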 Values without a mark were called inactive. Calls of active or inactive are those of the source. Rule for the calls: active = growth percent below 10; inactive = the rest.

Each compound was assayed on K-562 leukemia (assay: NCI-60 one-dose screen, 48 h (100 = growth as untreated, 0 = no growth, -100 = all killed)). Details: 10 µM.

Compound | growth
O=C1/C(=C\c2cn(C(=O)c3ccc(Cl)cc3)c3ccccc23)c2ccccc2N1C(=O)c1ccc(Cl)cc1 | 83.9%
Cc1ccc(Nc2cc(C)nc(NCCCNc3ccnc4cc(Cl)ccc34)n2)cc1 | -55% (active)
COc1ccc(-c2nnc(-c3c(-c4ccccc4)nc4ncccn34)o2)cc1OC | 88.8%
Oc1[nH]c2cc(Cl)ccc2c1/C=c1/ccc2c(c1)N=C(c1cc(F)cc(F)c1)N=2 | 10.3%
Cc1cc(N(CCCNc2ccnc3cc(Cl)ccc23)Cc2ccc3c(c2)OCO3)nc(N2CCOCC2)n1 | -6.17% (active)
COc1cc(/C=N/NC(=O)c2ccccc2Nc2ccnc(C(F)(F)F)c2)ccc1O | 90.4%
Cc1cc(N(CCCNc2ccnc3cc(Cl)ccc23)Cc2ccc3c(c2)OCO3)nc(N2CCCCC2)n1 | -45.5% (active)
Clc1ccc2c(NCCCNc3nccc(Nc4ccc(Br)cc4)n3)ccnc2c1 | -68.8% (active)
Cc1cc(N(CCCNc2ccnc3cc(Cl)ccc23)Cc2cccs2)nc(Cl)n1 | 0.837% (active)
Clc1ccc(Nc2ccnc(NCCCNc3ccnc4cc(Cl)ccc34)n2)cc1 | -56.9% (active)
Cc1cc(Cl)nc(N(CCCNc2ccnc3cc(Cl)ccc23)Cc2cccs2)n1 | -11.7% (active)
CCCCN(CCCC)c1cc(C(=O)CCCCCN)c2ccccc2n1 | -67.9% (active)
COc1ccc(-c2nc3sccn3c2-c2nc3c([nH]2)C(=O)c2ccccc2C3=O)cc1 | 84.8%
CN(C)CCNC(=O)c1cccn2c(=O)c3cc4ccccc4cc3nc12 | 4.58% (active)
CC(C)=CCc1cc(O)cc2c1OC(C=C(C)C)C1=C2C(=O)C2=C(NCCS2(=O)=O)C1=O (centres undefined) | 2.31% (active)
Clc1ccc(Nc2ccnc(NCCNc3ccnc4cc(Cl)ccc34)n2)cc1 | -54.6% (active)
COc1cc(-c2nc(-c3nnc(-c4ccc(F)c(Cl)c4)o3)c3ccccn23)cc(OC)c1OC | 52.6%
COc1ccc(-c2nc3ccccn3c2-c2nnc(-c3cc(OC)c(OC)c(OC)c3)o2)cc1 | 102%
CN1CCC(CNc2cc(C3(C(=O)Nc4cc(C(=O)Nc5ccc(Cl)c(C(F)(F)F)c5)ccc4F)CC3)ncn2)CC1 | -60.3% (active)
CN1CCC2(CC1)NC(=O)c1c(c3ccc(Cl)c(Cl)c3n1C)C2C#N (centres undefined) | 80.1%

Compound | growth
COc1ccc(-c2nc3ncccn3c2-c2nnc(-c3ccsc3C)o2)cc1 | 92.2%
COc1ccc2c(c1)/C(=C\c1c[nH]c3ccc(OC)cc13)C(=O)N2 | 11.6%
O=C(Nc1cccc(Br)c1)c1cc(=O)[nH]c2ccccc12 | 55.8%
NC(=O)CC1(c2ccccc2)CCCCC1 | 92.3%
COC(=O)C(=C\c1ccc2c(c1)OCO2)/C(=C/c1ccc2c(c1)OCO2)C(=O)OC | 108%
Fc1ccc(-c2nnc(-c3c(-c4ccc(F)cc4)nc4ccccn34)o2)cc1 | 87.2%
COc1ccc(Nc2cc(C)nc(NCCCNc3ccnc4cc(Cl)ccc34)n2)cc1 | -42.2% (active)
COc1cc(-c2nnc(-c3c(-c4ccc(F)cc4)nc4ccccn34)o2)cc(OC)c1OC | 98.8%
CCN(CC)CCNc1ccc(CO)c2oc3cc(Cl)ccc3c(=O)c12 | 81.8%
CC(C)=CCc1cc(O)cc2c1OC(C=C(C)C)C1=C2C(=O)C2=C(C1=O)S(=O)(=O)CCN2 (centres undefined) | 5.77% (active)
Cc1cc(Nc2ccc(Cl)cc2)nc(NCCCNc2ccnc3cc(Cl)ccc23)n1 | -53.8% (active)
CC12O[C@H](C[C@@H](OC(=O)c3ccccc3)[C@H]1O)n1c3ccccc3c3c4c(c5c6ccccc6n2c5c31)C(=O)NC4=O | 71%
Cc1ccc(C(=O)Nc2cccc(F)c2)cc1NC(=O)C1(c2ncnc3[nH]ccc23)CC1 | 6.39% (active)
COc1cc(-c2nc(-c3nnc(-c4ccccc4Cl)o3)c3ccccn23)cc(OC)c1OC | 65.8%
COc1ccc(Nc2ccnc(NCCNc3ccnc4cc(Cl)ccc34)n2)cc1 | 3.54% (active)
COc1cc(Nc2ccnc(NCCNc3ccnc4cc(Cl)ccc34)n2)cc(OC)c1 | 2.17% (active)
O=C(Nc1nc2ccc(F)cc2s1)c1cc(-c2ccc(F)cc2)n2nc(-c3ccccc3)cc2n1 | 99.9%
CC12O[C@H](C[C@@H](O)[C@H]1O)n1c3ccccc3c3c4c(c5c6ccccc6n2c5c31)C(=O)N(CCCN)C4=O | 15.5%
COc1ccc(-c2nc3ncccn3c2-c2nnc(-c3ccc(F)cc3)o2)cc1 | 87.7%
